# Assay results as given in PubChem BioAssay (EPA / NIEHS).
# Several values for one entry are separate records, joined by “and”; a condition that tells them apart may be missing. Equal values may be shown once. Inconclusive results are not listed. Some structures have more than one record in an assay (separate samples or runs), and their calls can disagree. Activity calls are given as the source filed them. Rule for the calls: active = hit-call score of the fitted dose curve at least 0.9, where 1 is the maximum; inconclusive = response in the unintended direction; inactive = score below 0.9.
# Tests used:
# NCBI gene 100848466 = experiment: NVS_NR_bPR: NovaScreen (NVS) Nuclear Receptor Binding Assay for bovine Progextron Receptor (PR) (AID 2283343);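 for AC50: actives lower bound radioligand signal below DMSO meaning displacement of the label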
# Outline: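 Competitive radioligand binding with membranes from bovine uterus, scintillation read-out at 18 h post-dose. Compounds first tested in duplicate at 25 uM, then actives in concentration series; loss-of-signal relative to DMSO.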
# [1] = target: human Constitutive Androstane Receptor (CAR), NR1I3 (gene 9970) (UniProt Q14994); experiment: NVS_NR_hCAR_Antagonist: NovaScreen (NVS) Nuclear Receptor Binding Assay for human Constitutive Androstane Receptor Antagonism (CAR) (AID 2283344)
# Chain of human Constitutive Androstane Receptor (CAR), NR1I3 (gene 9970) (Q14994 whole entry, looked up): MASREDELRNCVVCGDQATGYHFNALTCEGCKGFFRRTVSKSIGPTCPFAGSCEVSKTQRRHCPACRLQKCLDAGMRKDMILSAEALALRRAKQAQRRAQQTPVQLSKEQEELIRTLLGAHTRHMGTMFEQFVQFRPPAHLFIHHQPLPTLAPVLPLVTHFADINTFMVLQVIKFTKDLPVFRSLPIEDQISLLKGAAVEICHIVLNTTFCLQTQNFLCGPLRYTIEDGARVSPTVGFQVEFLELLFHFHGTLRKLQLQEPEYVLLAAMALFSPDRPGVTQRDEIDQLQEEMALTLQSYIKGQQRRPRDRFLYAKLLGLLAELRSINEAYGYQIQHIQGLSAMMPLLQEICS
# Outline: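 Single 25 uM duplicate primary screen, with concentration-series follow-up on actives. Cell-free binding format run in antagonist mode, TR-FRET signal taken 1 h post-dose; activity is signal loss relative to DMSO.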
# [2] = target: Estrogen receptor (Homo sapiens) (UniProt P03372); experiment: OT_ER_ERaERa_1440: Odyssey Thera (OT) 24-hour HEK293T Protein-Complementation Assay for Estrogen Receptor-alpha/-alpha Homodimer (AID 2283349);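 note: hits raise fluorescence above DMSO for agonists and antagonists alike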
# Chain of Estrogen receptor (Homo sapiens) (P03372 whole entry, looked up, the tested form may be a part): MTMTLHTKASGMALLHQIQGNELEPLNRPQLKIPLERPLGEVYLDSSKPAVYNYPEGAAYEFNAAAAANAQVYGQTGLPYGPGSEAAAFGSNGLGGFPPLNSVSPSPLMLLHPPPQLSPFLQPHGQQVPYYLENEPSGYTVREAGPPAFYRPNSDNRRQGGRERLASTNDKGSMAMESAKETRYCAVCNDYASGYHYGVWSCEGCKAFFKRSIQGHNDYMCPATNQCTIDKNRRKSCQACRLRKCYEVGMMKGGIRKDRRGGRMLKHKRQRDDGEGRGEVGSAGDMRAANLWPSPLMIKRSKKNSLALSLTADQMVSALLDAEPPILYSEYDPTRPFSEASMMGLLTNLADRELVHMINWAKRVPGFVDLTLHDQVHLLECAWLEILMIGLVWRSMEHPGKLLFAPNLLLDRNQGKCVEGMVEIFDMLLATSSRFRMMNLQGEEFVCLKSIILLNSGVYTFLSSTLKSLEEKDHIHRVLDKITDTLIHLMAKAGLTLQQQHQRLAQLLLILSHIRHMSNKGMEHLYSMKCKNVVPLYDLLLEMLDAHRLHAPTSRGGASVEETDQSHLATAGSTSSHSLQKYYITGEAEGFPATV
# Outline: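 HEK293T, stable ERα LBD (aa 310-547) homodimer PCA; 24 h compound exposure; mean fluorescence intensity (nuclear for agonists, nuclear plus cytoplasmic for antagonists) vs vehicle; positive fitting direction, DMSO baseline.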
# [3] = target: Estrogen receptor (Homo sapiens) (UniProt P03372); experiment: OT_ER_ERaERa_0480: Odyssey Thera (OT) 8-hour HEK293T Protein-Complementation Assay for Estrogen Receptor-alpha/-alpha Homodimer (AID 2283351);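 note: rise in fluorescence from reassembled reporter fragments on ERα LBD homodimer in nucleus or whole cell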
# Outline: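 Cells were treated for 8 hours, then imaged on a laser scanning plate cytometer. Complementation of reporter fragments fused to the human ERα ligand-binding domain (residues 310-547) in HEK293T gave fluorescence, and gain of signal over vehicle was fitted.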
# [4] = target: Estrogen receptor (Homo sapiens) + Estrogen receptor beta (Homo sapiens) (UniProt P03372+Q92731); experiment: OT_ER_ERaERb_1440: Odyssey Thera (OT) 24-hour HEK293T Protein-Complementation Assay for Estrogen Receptor-alpha/-beta Homodimer (AID 2283356);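 note: heteromer of ER alpha and ER beta binding domains; hits raise reporter fluorescence and both agonists and antagonists give an increase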
# Chain of Estrogen receptor (Homo sapiens) + Estrogen receptor beta (Homo sapiens) (P03372 whole entry, looked up, the tested form may be a part): as above
# Chain of Estrogen receptor (Homo sapiens) + Estrogen receptor beta (Homo sapiens) (Q92731 whole entry, looked up, the tested form may be a part): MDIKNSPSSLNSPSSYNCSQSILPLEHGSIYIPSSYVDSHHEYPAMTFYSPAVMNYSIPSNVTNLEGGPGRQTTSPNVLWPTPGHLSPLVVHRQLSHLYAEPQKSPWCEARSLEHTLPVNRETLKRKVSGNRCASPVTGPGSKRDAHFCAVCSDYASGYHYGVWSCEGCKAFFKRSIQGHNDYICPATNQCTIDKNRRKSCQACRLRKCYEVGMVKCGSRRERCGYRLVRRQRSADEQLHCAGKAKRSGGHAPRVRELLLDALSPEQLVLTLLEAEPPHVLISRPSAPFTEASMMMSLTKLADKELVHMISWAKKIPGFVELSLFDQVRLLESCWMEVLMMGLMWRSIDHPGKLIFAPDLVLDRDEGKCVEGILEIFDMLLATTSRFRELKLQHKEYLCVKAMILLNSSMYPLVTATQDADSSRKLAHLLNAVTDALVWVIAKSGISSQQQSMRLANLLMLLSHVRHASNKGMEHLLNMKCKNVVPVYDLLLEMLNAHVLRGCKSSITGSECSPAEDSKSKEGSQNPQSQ
# Outline: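 Fragment complementation between ER alpha (310-547) and ER beta (263-489) ligand-binding domains in HEK293T cells; signal read 24 h post-dosing by laser scanning cytometer. Gain of fluorescence relative to DMSO fitted.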
# [5] = target: bovine Estrogen Receptor (ER), ESR1 (gene 407238) (UniProt P49884); experiment: NVS_NR_bER: NovaScreen (NVS) Nuclear Receptor Binding Assay for bovine Estrogen Receptor (ER) (AID 2283345);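 note: actives lower the bound radioligand count which means they displace the ER ligand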
# Chain of bovine Estrogen Receptor (ER), ESR1 (gene 407238) (P49884 whole entry, looked up): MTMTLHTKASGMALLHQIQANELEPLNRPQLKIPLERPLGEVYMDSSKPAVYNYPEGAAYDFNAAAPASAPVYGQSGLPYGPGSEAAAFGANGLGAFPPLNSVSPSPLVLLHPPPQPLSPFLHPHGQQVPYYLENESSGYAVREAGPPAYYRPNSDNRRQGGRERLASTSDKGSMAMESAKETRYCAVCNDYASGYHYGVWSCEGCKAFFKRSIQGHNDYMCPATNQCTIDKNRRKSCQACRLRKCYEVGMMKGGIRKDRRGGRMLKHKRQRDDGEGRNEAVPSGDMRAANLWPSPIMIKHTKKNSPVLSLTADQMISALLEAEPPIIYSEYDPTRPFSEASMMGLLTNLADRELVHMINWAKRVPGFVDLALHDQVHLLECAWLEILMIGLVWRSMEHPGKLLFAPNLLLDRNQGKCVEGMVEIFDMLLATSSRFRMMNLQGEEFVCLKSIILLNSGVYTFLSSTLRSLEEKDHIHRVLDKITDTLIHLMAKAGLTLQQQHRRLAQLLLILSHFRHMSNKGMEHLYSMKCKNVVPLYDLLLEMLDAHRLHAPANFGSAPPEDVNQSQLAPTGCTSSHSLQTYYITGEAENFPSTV
# Outline: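 Displacement of a radioligand from estrogen receptor in bovine uterine membrane preparations; scintillation signal taken at 18 hours, DMSO as baseline. Single-concentration duplicates (25 uM) preceded concentration-response follow-up of actives.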
# [6] = target: Androgen Receptor/SRC-1 Co-activator, AR (gene 367) (UniProt P10275); experiment: OT_AR_ARSRC1_0960: Odyssey Thera (OT) 16-hour HEK293T Protein-Complementation Assay for Androgen Receptor/SRC-1 Co-activator (AID 2283353);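 note: actives raise the signal above DMSO so potency reflects increased AR and SRC-1 complex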
# Chain of Androgen Receptor/SRC-1 Co-activator, AR (gene 367) (P10275 whole entry, looked up, the tested form may be a part): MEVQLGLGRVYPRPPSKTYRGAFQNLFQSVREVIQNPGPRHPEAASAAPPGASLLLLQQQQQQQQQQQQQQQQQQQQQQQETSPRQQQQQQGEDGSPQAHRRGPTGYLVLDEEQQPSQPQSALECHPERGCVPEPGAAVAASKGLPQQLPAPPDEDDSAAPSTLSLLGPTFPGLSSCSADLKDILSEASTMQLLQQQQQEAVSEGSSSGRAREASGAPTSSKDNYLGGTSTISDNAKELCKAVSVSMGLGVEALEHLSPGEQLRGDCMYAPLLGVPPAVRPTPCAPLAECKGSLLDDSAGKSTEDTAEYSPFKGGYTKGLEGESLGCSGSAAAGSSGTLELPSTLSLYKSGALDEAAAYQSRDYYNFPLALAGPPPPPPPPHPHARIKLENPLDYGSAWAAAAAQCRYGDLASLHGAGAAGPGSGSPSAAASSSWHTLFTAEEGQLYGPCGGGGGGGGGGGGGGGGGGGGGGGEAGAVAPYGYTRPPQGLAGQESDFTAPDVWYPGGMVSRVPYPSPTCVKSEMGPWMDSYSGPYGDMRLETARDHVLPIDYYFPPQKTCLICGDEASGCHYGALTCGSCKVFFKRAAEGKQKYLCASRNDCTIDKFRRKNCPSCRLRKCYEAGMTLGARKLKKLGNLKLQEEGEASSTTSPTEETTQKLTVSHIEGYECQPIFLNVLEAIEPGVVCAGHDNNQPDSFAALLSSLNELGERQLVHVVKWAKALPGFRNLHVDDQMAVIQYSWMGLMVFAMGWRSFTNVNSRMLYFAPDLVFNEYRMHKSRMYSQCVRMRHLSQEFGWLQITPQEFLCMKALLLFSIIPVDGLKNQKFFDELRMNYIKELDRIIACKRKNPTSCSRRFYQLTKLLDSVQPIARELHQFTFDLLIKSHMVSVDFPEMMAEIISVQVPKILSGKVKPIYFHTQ
# Outline: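 Stable HEK293T line carries AR and SRC-1 each linked to a Venus fragment; chemicals are applied for 16 h, cells imaged at two wavelengths, and the 488 nm nucleus/cytoplasm ratio is taken as the signal, rising relative to DMSO.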
# [7] = target: Androgen Receptor/SRC-1 Co-activator, AR (gene 367) (UniProt P10275); experiment: OT_AR_ARSRC1_0480: Odyssey Thera (OT) 8-hour HEK293T Protein-Complementation Assay for Androgen Receptor/SRC-1 Co-activator (AID 2283354);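 note: hits raise the complementation signal above DMSO so AC50 marks enhancers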
# Outline: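 Reconstituted split-Venus YFP signal from AR–SRC-1 interaction, read by imaging 8 h post-dose in stable HEK293T lines. The 488 nm nucleus-to-cytoplasm ratio (≥400 cells/image) was fitted upward against DMSO.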
# [8] = target: chimpanzee Androgen Receptor (AR), AR (gene 747460) (UniProt O97775); experiment: NVS_NR_cAR: NovaScreen (NVS) Nuclear Receptor Binding Assay for chimpanzee Androgen Receptor (AR) (AID 2283346);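 note: radioligand displacement from AR measured by scintillation counting in a cell-free assay; a loss of bound radioligand signal versus DMSO counts as binding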
# Chain of chimpanzee Androgen Receptor (AR), AR (gene 747460) (O97775 whole entry, looked up): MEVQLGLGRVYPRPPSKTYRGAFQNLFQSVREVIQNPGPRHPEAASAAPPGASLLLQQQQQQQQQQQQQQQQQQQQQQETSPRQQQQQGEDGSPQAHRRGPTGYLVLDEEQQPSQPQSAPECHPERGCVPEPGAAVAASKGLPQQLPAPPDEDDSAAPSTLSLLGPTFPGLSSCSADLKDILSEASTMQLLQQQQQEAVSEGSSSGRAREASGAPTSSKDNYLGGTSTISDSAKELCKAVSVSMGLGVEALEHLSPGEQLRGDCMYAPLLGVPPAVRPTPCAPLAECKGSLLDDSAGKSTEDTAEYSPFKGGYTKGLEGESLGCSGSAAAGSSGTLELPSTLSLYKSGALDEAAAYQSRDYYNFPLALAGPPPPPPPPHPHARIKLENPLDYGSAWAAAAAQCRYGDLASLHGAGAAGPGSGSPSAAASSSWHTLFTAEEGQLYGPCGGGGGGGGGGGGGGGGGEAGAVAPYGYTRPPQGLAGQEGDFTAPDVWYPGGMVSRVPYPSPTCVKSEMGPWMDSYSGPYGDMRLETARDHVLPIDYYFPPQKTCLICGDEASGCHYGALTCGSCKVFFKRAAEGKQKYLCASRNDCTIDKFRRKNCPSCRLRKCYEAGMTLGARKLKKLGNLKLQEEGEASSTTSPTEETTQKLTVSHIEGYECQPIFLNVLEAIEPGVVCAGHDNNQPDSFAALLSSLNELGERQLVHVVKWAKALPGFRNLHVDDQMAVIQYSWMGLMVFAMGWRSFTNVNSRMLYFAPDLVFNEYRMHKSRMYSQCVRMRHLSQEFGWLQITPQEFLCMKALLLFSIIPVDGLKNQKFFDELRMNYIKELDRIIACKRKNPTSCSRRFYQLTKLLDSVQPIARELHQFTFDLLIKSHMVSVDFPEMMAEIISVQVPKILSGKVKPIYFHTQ
# Outline: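 Cell-free competition binding with insect-cell (Sf9/Sf21) extracted chimpanzee AR; scintillation signal from lysate at 72 h. Screened in duplicate at 25 uM, then concentration-response for actives; fitting relative to DMSO.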
# [9] = target: Bile acid receptor (Homo sapiens) (UniProt Q96RI1); experiment: NVS_NR_hFXR_Antagonist: NovaScreen (NVS) Nuclear Receptor Binding Assay for human Farnesoid X Receptor Antagonism (FXR) (AID 2283350)
# Chain of Bile acid receptor (Homo sapiens) (Q96RI1 whole entry, looked up): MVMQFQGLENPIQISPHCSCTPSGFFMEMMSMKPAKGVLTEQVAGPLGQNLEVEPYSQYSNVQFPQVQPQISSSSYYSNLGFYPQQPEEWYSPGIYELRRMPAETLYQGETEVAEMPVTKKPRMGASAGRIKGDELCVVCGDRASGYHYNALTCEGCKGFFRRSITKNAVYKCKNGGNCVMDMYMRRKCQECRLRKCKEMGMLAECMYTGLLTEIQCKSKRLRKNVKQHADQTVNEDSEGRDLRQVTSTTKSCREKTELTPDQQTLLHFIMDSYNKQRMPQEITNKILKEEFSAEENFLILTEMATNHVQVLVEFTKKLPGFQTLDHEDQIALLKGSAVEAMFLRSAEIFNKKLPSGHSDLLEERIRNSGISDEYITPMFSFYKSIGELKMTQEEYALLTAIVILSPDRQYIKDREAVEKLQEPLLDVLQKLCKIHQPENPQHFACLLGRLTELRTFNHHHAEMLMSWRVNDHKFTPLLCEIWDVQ
# Outline: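 Antagonist-format time-resolved FRET binding assay with extracted human receptor protein, read 1 hour after compound addition. Compounds first screened at 25 uM in duplicate, then actives tested in concentration series, with loss of signal relative to DMSO.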
# [10] = target: Estrogen receptor (Homo sapiens) (UniProt P03372); experiment: NVS_NR_hER: NovaScreen (NVS) Nuclear Receptor Binding Assay for human Estrogen Receptor (ER) (AID 2283348)
# Outline: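 Cell-free MCF7-derived ER preparation, specific radioligand displaced by test compound, read by scintillation counting 18 h post-dosing. Duplicate single-point 25 uM screen, then concentration-response confirmation; DMSO baseline.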
# [11] = target: Bile acid receptor (Homo sapiens) (UniProt Q96RI1); experiment: NVS_NR_hFXR_Agonist: NovaScreen (NVS) Nuclear Receptor Binding Assay for human Farnesoid X Receptor Agonism (FXR) (AID 2283347)
# Outline: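 Agonist-mode FXR assay read by time-resolved FRET 1 h after compound addition, using isolated human receptor protein without cells. Duplicate 25 uM single-point primary screen, concentration series for confirmed actives; DMSO as baseline.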
# [12] = target: rat Mineralocorticoid Receptor (MR), Nr3c2 (gene 25672) (UniProt P22199); experiment: NVS_NR_rMR: NovaScreen (NVS) Nuclear Receptor Binding Assay for rat Mineralocorticoid Receptor (MR) (AID 2283355)
# Outline: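 Primary HTS ran in duplicate at a single 25 uM concentration, with concentration-series follow-up for actives. Receptor source: adrenalectomized rat brain supernatant, cell-free. Radioligand displacement read by scintillation at 24 h, relative to DMSO baseline.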
# [13] = target: rat Gamma-Aminobutyric Acid Type A Receptor BDZ, alpha 6 site (GABARa6), Gabra6 (gene 29708) (UniProt P30191); experiment: NVS_LGIC_rGABARa6: NovaScreen (NVS) Ligand-Gated Ion Channel Assay for rat Gamma-Aminobutyric Acid Type A Receptor BDZ, alpha 6 site (GABARa6) (AID 2283339)
# Outline: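 Actives from a 25 uM duplicate screen were retested in concentration series (max 50 uM). Specific radioligand displacement from rat cerebellar membranes was counted by filter-based scintillation at 1 h; DMSO served as baseline.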
# [14] = tested on: guinea pig Histamine Receptor (H2), gene 100729734; experiment: NVS_GPCR_gH2: NovaScreen (NVS) G Protein-Coupled Receptor Assay for guinea pig Histamine Receptor (H2) (AID 2283342)
# Outline: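 Guinea pig striatal membrane preparation with specific radioligand; bound counts measured by filtration and scintillation 1 h post-dosing, DMSO as baseline. Chemicals passing a 25 uM duplicate screen were titrated to a 50 uM maximum.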
# [15] = target: bovine Gamma-Aminobutyric Acid Type A Receptor Agonist (GABAR Agonist), GABRA1 (gene 780973) (UniProt P08219); experiment: NVS_LGIC_bGABAR_Agonist: NovaScreen (NVS) Ligand-Gated Ion Channel Assay for bovine Gamma-Aminobutyric Acid Type A Receptor Agonist (GABAR Agonist) (AID 2283338)
# Outline: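 Radioligand binding to bovine cerebellar membranes in agonist format, read by filter-based scintillation counting after 1 h. Primary screen in duplicate at 25 uM, with actives followed in concentration series. Gain of signal versus DMSO.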
# [16] = NVS_IC_rCaBTZCHL: NovaScreen (NVS) Ion Channel Assay for Calcium Channel, Type L, Benzothiazepine Site (CaBTZCHL) (AID 2283337)
# Outline: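 Test chemicals were added to rat cortical membranes and incubated 1.5 h with a tritiated or iodinated radioligand for the benzothiazepine site. Bound ligand was separated by filtration and counted. Actives from the 25 uM duplicate screen were retested in concentration series.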
# [17] = target: rat Glutamate, MK-801 Agonist Site (GluNMDA_MK801), Grin1 (gene 24408) (UniProt P35439); experiment: NVS_LGIC_rGluNMDA_MK801_Agonist: NovaScreen (NVS) Ligand-Gated Ion Channel Assay for rat Glutamate, MK-801 Agonist Site (GluNMDA_MK801) (AID 2283340)
# Outline: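 Rat forebrain membrane preparation; MK-801-site radioligand binding read by filtration and scintillation after 1.5 h. Single-point 25 uM duplicate screen, followed by singleton concentration series to 50 uM max; DMSO baseline.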
# [18] = target: rat Glycine Receptor, Strychnine-sensitive (GlyRStrySens), Glra1 (gene 25674) (UniProt P07727); experiment: NVS_LGIC_rGlyRStrySens: NovaScreen (NVS) Ligand-Gated Ion Channel Assay for rat Glycine Receptor, Strychnine-sensitive (GlyRStrySens) (AID 2283341)
# Outline: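 Radioligand displacement on rat spinal cord membranes, 1 hr, filter scintillation read-out. Single-concentration duplicate screen at 25 uM; chemicals meeting threshold (e.g., 30% inhibition) rerun in concentration-response up to 50 uM. Loss of binding fitted versus DMSO.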
compound,measurement,setting,value
COc1nn(CSP(=S)(OC)OC)c(=O)s1,outcome,NCBI gene 100848466,inactive
same,AC50,[1],18.3 µM (active)
same,outcome,[2],inactive
same,outcome,[3],inactive
same,outcome,[4],inactive
O=[N+]([O-])c1c(Cl)c(Cl)c(Cl)c(Cl)c1Cl,outcome,NCBI gene 100848466,inactive
same,outcome,[1],inactive
same,outcome,[5],inactive
same,outcome,[2],inactive
same,outcome,[3],inactive
same,outcome,[6],inactive
same,outcome,[7],inactive
same,outcome,[4],inactive
O=C1c2ccccc2C(=O)N1SC(Cl)(Cl)Cl,outcome,[1],inactive
same,outcome,[5],inactive
same,outcome,[2],inactive
same,outcome,[3],inactive
N#Cc1c(Cl)c(Cl)c(Cl)c(C#N)c1Cl,outcome,NCBI gene 100848466,inactive
same,outcome,[1],inactive
same,outcome,[5],inactive
same,outcome,[8],inactive
same,outcome,[2],inactive
same,outcome,[9],inactive
same,outcome,[3],inactive
same,outcome,[4],inactive
C[C@H]1[C@H](c2ccc(Cl)cc2)SC(=O)N1C(=O)NC1CCCCC1,outcome,NCBI gene 100848466,inactive
same,outcome,[10],inactive
same,outcome,[2],inactive
same,AC50,[6],67.7 µM (active)
same,outcome,[7],inactive
same,outcome,[4],inactive
CCOc1nc(NC)nc(NC(=O)NS(=O)(=O)c2ccccc2C(=O)OC)n1,outcome,[1],inactive
same,outcome,[5],inactive
same,outcome,[10],inactive
same,outcome,[9],inactive
Oc1cc(Cl)ccc1Oc1ccc(Cl)cc1Cl,outcome,NCBI gene 100848466,inactive
same,AC50,[8],12.4 µM (active) and 15.3 µM (active) and 12.2 µM (active)
same,outcome,[11],inactive
same,outcome,[12],inactive
CC(C)OC(=O)Nc1cccc(Cl)c1,outcome,[13],inactive
same,outcome,[2],inactive
same,outcome,[3],inactive
same,outcome,[4],inactive
O=C(O)C(F)(F)C(F)(F)C(F)(F)C(F)(F)C(F)(F)C(F)(F)C(F)(F)F,outcome,NCBI gene 100848466,inactive
CCOCN(C(=O)CCl)c1c(C)cccc1CC,outcome,[14],inactive
same,AC50,[1],13.9 µM (active)
same,AC50,[8],15.5 µM (active)
same,outcome,[2],inactive
same,outcome,[3],inactive
same,outcome,[4],inactive
Oc1ccc(Cl)cc1Cc1ccccc1,outcome,[15],inactive
same,AC50,NCBI gene 100848466,12.9 µM (active) [middle of 6 runs]
same,AC50,[1],9.68 µM (active) and 25.2 µM (active) and 25 µM (active)
same,outcome,[1],inactive
same,AC50,[8],15.3 µM (active) and 15.7 µM (active) and 19.7 µM (active)
same,AC50,[6],50.5 µM (active)
same,AC50,[7],63.2 µM (active)
CC[C@H](C)[C@H]1O[C@]2(C=C[C@@H]1C)C[C@@H]1C[C@@H](C/C=C(\C)[C@@H](O[C@H]3C[C@H](OC)[C@@H](O[C@H]4C[C@H](OC)[C@@H](O)[C@H](C)O4)[C@H](C)O3)[C@@H](C)/C=C/C=C3\CO[C@@H]4[C@H](O)C(C)=C[C@@H](C(=O)O1)[C@]34O)O2 (tested in a mixture with another compound),AC50,[16],15.5 µM (active)
same,outcome,[17],inactive
same,AC50,[18],0.494 µM (active)
same,AC50,NCBI gene 100848466,6.14 µM (active)
same,AC50,[1],10.1 µM (active)
same,outcome,[5],inactive
same,AC50,[8],5.41 µM (active)
same,outcome,[2],inactive
same,outcome,[3],inactive
CC(C)(C)C(O)C(Oc1ccc(Cl)cc1)n1cncn1 (stereo not given),AC50,NCBI gene 100848466,39.8 µM (active)
same,outcome,[1],inactive
same,AC50,[8],19.6 µM (active) and 25 µM (active) and 20.5 µM (active)
COC(=O)c1ccccc1S(=O)(=O)NC(=O)N(C)c1nc(C)nc(OC)n1,outcome,[12],inactive
